Results taken from PubChem BioAssay AID489043 (National Center for Advancing Translational Sciences (NCATS), 2010).
Results filed as inconclusive are left out. Values without a mark were called inactive. Calls of active or inactive are those of the source. The call rests on the fitted dose curve; in most records, active means well fitted activation curve with a large enough effect; inconclusive means small, poorly fitted or top-dose-only effect; inactive means flat fitted curve, though single readings scatter.

biological target: Relaxin receptor 2 (Homo sapiens) (UniProt Q8WXD0); assay: qHTS Assay for Agonists of the Relaxin Receptor RXFP1: RXFP2 Hit Validation; details: HEK293 RXFP2 cAMP TR-FRET, 30 min; series mostly up to 115 µM; activation: at the top concentration; further: nearly all actives have a fitted effect of over 65% in size
How it was run: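 TR-FRET cAMP read-out in lysed HEK293 RXFP2 cells, normalized to buffer (basal) and 29 nM porcine relaxin (100%). Compounds 30 min, 37C, with Ro 20174 present. EC50 via standard Hill equation.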
Potency means the concentration at half of the fitted maximal effect.

Chain of Relaxin receptor 2 (Homo sapiens) (Q8WXD0 whole entry, looked up): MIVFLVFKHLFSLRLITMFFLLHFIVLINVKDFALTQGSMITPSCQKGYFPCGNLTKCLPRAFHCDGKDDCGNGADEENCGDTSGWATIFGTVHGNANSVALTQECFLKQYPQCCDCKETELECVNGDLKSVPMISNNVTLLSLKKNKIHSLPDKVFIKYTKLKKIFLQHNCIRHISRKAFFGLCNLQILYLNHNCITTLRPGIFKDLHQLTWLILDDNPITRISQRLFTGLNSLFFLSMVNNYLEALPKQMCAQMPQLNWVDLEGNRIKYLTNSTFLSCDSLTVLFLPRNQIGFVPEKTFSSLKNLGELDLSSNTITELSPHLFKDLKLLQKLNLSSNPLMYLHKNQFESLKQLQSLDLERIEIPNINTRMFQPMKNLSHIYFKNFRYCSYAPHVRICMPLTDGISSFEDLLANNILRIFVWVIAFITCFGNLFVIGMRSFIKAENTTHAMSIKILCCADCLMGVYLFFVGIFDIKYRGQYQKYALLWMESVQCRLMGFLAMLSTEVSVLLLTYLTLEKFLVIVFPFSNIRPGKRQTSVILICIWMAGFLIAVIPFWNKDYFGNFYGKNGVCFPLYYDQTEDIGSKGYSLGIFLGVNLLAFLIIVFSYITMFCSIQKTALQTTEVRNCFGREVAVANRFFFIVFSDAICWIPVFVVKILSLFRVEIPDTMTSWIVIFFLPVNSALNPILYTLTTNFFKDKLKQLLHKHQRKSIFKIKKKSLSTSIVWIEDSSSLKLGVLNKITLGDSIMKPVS

Compound	Potency	activation
CC(=O)Nc1ccc(S(=O)(=O)NCc2cc(=O)n(C)c(=O)n2C)cc1	30.9 µM (active)	–
C=CCNc1ncnc2c1ncn2C1OC(CO)C(O)C1O (stereo unspecified)	–	-17.7%
COc1ccc(CNC(=O)CN2C(=O)NC(C)(c3cccc(Br)c3)C2=O)cc1 (stereo unspecified)	–	0.421%
COC(=O)c1cc(CN2C(=O)c3ccccc3C2=O)c(O)c([N+](=O)[O-])c1	38.9 µM (active)	–
COc1ccc(Cl)cc1-c1n[nH]c(=S)o1	4.88 µM (active)	–
CCOc1ccc(NC(=O)CSc2ccc3nnc(-c4cccnc4)n3n2)cc1	34.6 µM (active)	–
COc1cccc(CNC(=O)c2ccc(CS(=O)Cc3ccc(C)cc3)o2)c1 (stereo unspecified)	–	1.23% [at 44.7 µM]
CCOC(=O)CNC(=O)CSc1nc2c(C)cccc2cc1CC	19.4 µM (active)	–
O=C(Nc1ccccc1C(=O)O)c1ccc(NC(=O)C2CC2)cc1	–	-15%
COC(=O)c1c(N2C(=O)CC(Sc3ncccc3C(=O)O)C2=O)sc(C)c1C (stereo unspecified)	–	-7.17%
COc1ccc(CCn2c(=N)c(C(=O)NCC3CCCO3)cc3c(=O)n4cccc(C)c4nc32)cc1 (stereo unspecified)	–	22.4%
CCN(c1ccccc1)S(=O)(=O)c1ccc(OC)c(NC(=O)C2CC(=O)N(Cc3ccccc3)C2)c1 (stereo unspecified)	–	-2.75%
COc1ccc(OC)c(NC(=O)CSc2ccc3nnc(-c4cccnc4)n3n2)c1	–	26.5%
CC(C)c1ccccc1NC(=O)c1ccccc1NC(=O)C1CCCCC1	–	3.66% [at 125 µM]
Nc1cc2ccncc2c2ccccc12	–	4.43%
COc1ccc(CC(=O)N/N=C/c2cccnc2)cc1OC	–	-3.6%

Compound	Potency	activation
CC(NC(=O)c1ccccc1NC(=O)c1ccco1)C(=O)O (stereo unspecified)	–	4.16% [at 125 µM]
CCc1cc2cc3c(cc2nc1SCC(=O)Nc1nccs1)OCO3	21.8 µM (active)	–
Cc1cccn2c(=O)c(/C=C3\SC(=S)NC3=O)c(NCCCN3CCOCC3)nc12	4.35 µM (active)	–
CCn1c(=O)c2cc(C(=O)Nc3cccc(C(C)=O)c3)sc2c2ccccc21	–	13.5%
Cc1nnc(Nc2ccc(S(N)(=O)=O)cc2)c2ccccc12	34.6 µM (active)	–
O=C(CN1C(=O)c2cccc3cccc(c23)C1=O)NCCN1CCOCC1	–	24.4% [at 44.7 µM]
Cc1cccc(NC(=O)c2ccccc2NC(=O)c2ccco2)c1	–	-1.83% [at 125 µM]
CC1(C)Cc2c(sc3ncnc(NN)c23)CO1	–	21.1% [at 44.7 µM]
CCN(CC)CCCCCC(=O)Nc1ccccc1C(=O)Nc1ccccc1	–	-1.53% [at 125 µM]
CN(Cc1ccccc1)C(=O)c1ccccc1NC(=O)c1ccco1	–	3.37% [at 125 µM]
CCN(CC)C(=O)c1cc(Cl)ccc1NC(=O)c1ccco1	–	-3.03% [at 125 µM]
CCn1c(SCC(=O)Nc2ccc(NC(C)=O)cc2)nc2c1c(=O)n(C)c(=O)n2C	27.5 µM (active)	–
O=C(Nc1ccccc1C(=O)Nc1ccccc1C(=O)NCc1ccco1)c1ccco1	inactive	–
CCCC(=O)Nc1ncnc2c1ncn2[C@@H]1O[C@@H]2OP(=O)(O)OC[C@H]2[C@H]1OC(=O)CCC	0.868 µM (active)	–
N#C/C(=C/c1ccc(OCc2ccccc2)cc1)C(=O)NC1CCCCC1	–	12.7% [at 44.7 µM]
